From PubChem BioAssay AID720708 (National Center for Advancing Translational Sciences (NCATS), 2013)
Screen size: about 360,000 compounds; about 660 (0.18%) were called active. About 2% were inconclusive and are not listed. Calls come from the whole dose curve; as a rule, active = well fitted inhibition curve with a large enough effect; inconclusive = small, poorly fitted or top-dose-only effect; inactive = no such curve, though single readings can be large or run the other way. The list comes from a sample in which actives are over-represented; it also holds similar structures and randomly drawn compounds.

What follows are compounds tested against Rap guanine nucleotide exchange factor 4 (Homo sapiens) (UniProt Q8WZA2) (assay: qHTS for Antagonist of cAMP-regulated guanine nucleotide exchange factor 2 (EPAC2): primary screen). Conditions: EPAC2 GEF exchange of Rap1B-BODIPY-GDP, fluorescence; series mostly up to 114 µM; activity, negative = inhibition: at the top concentration.
From the text: In multi-cellular eukaryotic organisms, the effects of cAMP are transduced by two ubiquitously-expressed intracellular cAMP receptors, the classic protein kinase A/cAMP-dependent protein kinase (PKA/cAPK) and the more recently discovered exchange protein directly activated by cAMP/cAMP-regulated guanine nucleotide exchange factor (EPAC/cAMP-GEF). Both PKA and EPAC are ubiquitously expressed in all tissues, and an increase in intracellular cAMP levels will lead to the activation of both PKA and EPAC. Therefore, careful dissections of the individual role and relative contribution of EPAC and PKA within the overall cAMP signaling in various model systems are critical for further elucidating the mechanism of cAMP signaling. To date no EPAC-specific antagonists and agonist, as well as isoform-specific agonists have been reported, and developing EPAC-specific pharmacological probes to determine the physiological functions that EPAC play in the overall cAMP-mediated signaling remains a major challenge within the research field. Furthermore, identified regulators of EPAC may lead to new mechanism-based therapeutic strategies specifically targeting the EPAC / cAMP-signaling components as EPAC has been implicated to play important roles in major human pathological conditions such as diabetes, heart disease, and cancer.
This qHTS will be used to screen the Molecular Libraries Small Molecule Repository (MLSMR) as a concentration-titration series using the NCGC unique quantitative screening (qHTS) platform to find inhibitors for EPAC2. In addition, this assay will also be used as a counterscreen for the EPAC1 qHTS. This fluorescent based assay is developed and validated for EPAC2 that measures exchange using EPAC effector Rap1 complex with BODIPY-GDP, a GDP analog with a tethered fluorophores. Inhibitors are identified by monitoring the change in fluorescence signal as the exchanged free BODIPY-GDP has a reduced fluorescence compared to Rap1-bound BODIPY-GDP. Decrease in signal (inhibition) is the desired outcome for the EPAC2 antagonist while no activity in this assay is desired for the EPAC1 antagonist counterscreen.
NIH Chemical Genomics Center [NCGC]
NIH Molecular Libraries Probe Centers Network [MLPCN]
Assay Submitter (PI): Xiaodong Cheng, The University of Texas, Medical Branch
Briefly, three uL of reagents (100 nM EPAC2, 250 nM RAP1B-BODIPY-GDP, 50 uM GDP) were dispensed into a 1536-well Greiner black solid-bottom medium binding assay plate. Controls and test compounds (23 nL) were transferred to the plate via a Kalypsys pin tool equipped with a 1536-pin array. The plates were centrifuged at 1,000 rpm for 15 seconds followed by 5 minute incubation at room temperature. The assay plates were read at 5 minute intervals for 30 minutes in the ViewLux plate reader using 480nm excitation and 540nm emission filters. The results were normalized to the agonist positive control ATA and DMSO.
% is set by controls: 0 for no effect and ±100 for the full control effect; potency is the fitted concentration of half-maximal effect.

Chain of Rap guanine nucleotide exchange factor 4 (Homo sapiens) (Q8WZA2 whole entry, looked up): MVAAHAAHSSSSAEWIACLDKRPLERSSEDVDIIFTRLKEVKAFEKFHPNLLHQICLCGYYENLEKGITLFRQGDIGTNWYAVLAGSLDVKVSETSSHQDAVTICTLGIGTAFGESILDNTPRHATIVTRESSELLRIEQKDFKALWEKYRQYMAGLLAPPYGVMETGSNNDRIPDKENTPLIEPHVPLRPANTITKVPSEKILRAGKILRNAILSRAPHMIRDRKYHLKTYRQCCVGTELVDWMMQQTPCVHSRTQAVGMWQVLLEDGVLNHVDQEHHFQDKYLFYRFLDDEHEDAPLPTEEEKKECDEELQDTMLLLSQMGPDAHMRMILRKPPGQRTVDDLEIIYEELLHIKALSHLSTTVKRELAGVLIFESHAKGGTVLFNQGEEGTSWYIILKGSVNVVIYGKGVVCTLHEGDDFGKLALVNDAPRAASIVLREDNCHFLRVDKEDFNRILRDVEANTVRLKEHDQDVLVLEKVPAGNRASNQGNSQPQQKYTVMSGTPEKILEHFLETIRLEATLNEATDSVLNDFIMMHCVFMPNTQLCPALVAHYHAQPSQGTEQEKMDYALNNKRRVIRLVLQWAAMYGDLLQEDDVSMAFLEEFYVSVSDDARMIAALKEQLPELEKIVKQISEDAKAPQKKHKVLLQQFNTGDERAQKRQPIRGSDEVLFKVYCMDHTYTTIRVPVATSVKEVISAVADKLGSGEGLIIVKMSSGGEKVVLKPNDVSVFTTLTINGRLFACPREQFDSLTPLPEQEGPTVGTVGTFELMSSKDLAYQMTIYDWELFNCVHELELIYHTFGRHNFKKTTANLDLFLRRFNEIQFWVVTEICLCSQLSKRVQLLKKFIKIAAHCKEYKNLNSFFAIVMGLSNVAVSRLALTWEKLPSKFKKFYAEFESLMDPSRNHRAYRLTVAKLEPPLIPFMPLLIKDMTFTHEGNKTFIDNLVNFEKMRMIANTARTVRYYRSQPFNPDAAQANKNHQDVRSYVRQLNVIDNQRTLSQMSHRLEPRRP

Compound	activity, negative = inhibition	Potency
CN[C@H]1C[C@H]2c3cc(Oc4ccccc4C)ccc3CCN2C(=O)[C@H]1[C@H](C)O	9.66% (inactive)	–
COc1cc(C(=O)NC2CCN(C)CC2)ccc1Nc1ncc2c(n1)N(C1CCC(O)CC1)CCC(=O)N2C (stereo unspecified)	5.33% (inactive)	–
CCC(C(=O)NC1CCCC1)N(C(=O)c1snc(C(N)=O)c1N)c1ccc2c(c1)OCCO2 (stereo unspecified)	-3.82% (inactive)	–
Cc1c(Cl)c([N+](=O)[O-])nn1CC(=O)NCCCN1CCOCC1	3.26% (inactive)	–
COc1ccc(C2CC(c3cccs3)=Nc3ccccc3S2)cc1OC (stereo unspecified)	-8.88% (inactive)	–
C=C1C2C[C@H](O)C(C)(C)[C@@]2(O)[C@H](O)C[C@]23C[C@@](C)(O)[C@H](CC[C@H]12)[C@H]3O (stereo partly specified)	-2.34% (inactive)	–
COc1c(F)c(F)c(-c2csc(N)n2)c(F)c1F	1.67% (inactive)	–
Cc1ccc(NC(=O)CSc2nc(=O)n(CCN(C)C)c3c2CCCC3)c(C)c1	7.61% (inactive)	–
CCc1nn(CCCC(=O)Nc2ccc(C)c(C)c2)c(=O)c2cc3occc3n12	-2.6% (inactive)	–
O=[N+]([O-])c1cc(Cl)cc(/C=N/NC(=S)Nc2cc(S(=O)(=O)N3CCOCC3)ccc2Cl)c1O	–	56.2 µM (active)
CCOc1ccc(CCNC(=O)C(CC)n2nc(C)n3c(cc4sccc43)c2=O)cc1OCC (stereo unspecified)	7.88% (inactive)	–
CCOCCCNC(=O)C(NC(=O)Cc1c[nH]c2ccccc12)c1ccc(OC)cc1 (stereo unspecified)	-0.765% (inactive)	–
CCCCNC(=O)OC(C)CNC(=O)OC (stereo unspecified)	-0.338% (inactive)	–
Cc1ccc(Cc2c(-c3ccc(Cl)cc3)nc3c4ccccc4ccn23)cc1	4.4% (inactive)	–
CCOCCCNC(=O)Cc1cc(=O)[nH]c(=O)[nH]1	12.4% (inactive)	–
O=C1OCCOC2CCCc3oc(-c4ccccc4)c1c32 (stereo unspecified)	-5.11% (inactive)	–
COc1ccc(OCCCC(=O)Nc2cccc(S(=O)(=O)N3CCCCCC3)c2)cc1	-11.7% (inactive)	–
CCN1CCCC1CNC(=O)c1ccc2c(c1)NC(=O)/C(=C\c1ccccc1F)S2 (stereo unspecified)	11.4% (inactive)	–
CC1(C)OC(=O)C2=C(C[C@@H](C3CCCC3)O[C@@H]2c2ccc(Cl)cc2)O1	-4.79% (inactive)	–
CCCN1CC=C2C(C#N)=C(N)C(C#N)(C#N)C(c3cc(OC)ccc3OC)C2C1 (stereo unspecified)	–	39.8 µM (active)
C/C(=N\N(C)C)c1ccc(OCCOc2ccc([N+](=O)[O-])cc2)cc1	1.58% (inactive)	–
CCNC(=S)N1CCC(c2nc3cc(C)c(C)cc3[nH]2)CC1	–	inactive

Compound	activity, negative = inhibition	Potency
C#CCOCCOCCOCCNc1nc(N2CCN(C(=O)C([C@@H](C)CC)n3cc(C(N)COC(=O)C(F)(F)F)nn3)CC2)nc(N2CCN(C(=O)[C@H](CCCCN)n3cc(C(N)CC(C)C)nn3)CC2)n1 (stereo partly specified)	4.15% (inactive)	–
Cc1cc(C)c2cc(C#N)c(N3CCNCC3)nc2c1	10.8% (inactive)	–
O=C(NC1CCCCC1)C(c1cc2ccccc2o1)n1c(=O)c(-c2ccco2)nc2ccccc21 (stereo unspecified)	-8.44% (inactive)	–
O=C1OCCN1C(=O)[C@H]1[C@H](c2ccc(Cl)cc2)C(c2cccc(Cl)c2)=NN1c1ccc(Br)cc1	-3.4% (inactive)	–
CC(=O)Cc1nsc(NC(=O)c2ccc(Cl)cc2Cl)n1	-1.18% (inactive)	–
Cc1ccc(C)c(-n2ccnc2SCC(N)=O)c1	19% (inactive)	–
O=S(=O)(/N=C(/Nc1ccccc1)c1ccccc1)c1cccs1	5.66% (inactive)	–
C=CCNC(=S)NNC(=O)c1ccc(Br)o1	0.381% (inactive)	–
Cc1ccc(C(=O)Nc2c(-c3ccccc3)[nH][nH]c2=O)cc1	-23.4% (inactive)	–
O=[N+]([O-])c1ccccc1Nc1ccc(O)cc1	-11.1% (inactive)	–
O=c1nc(N/N=C/c2ccco2)cn[nH]1	-1.92% (inactive)	–
O=C(Nc1ccccc1-c1nnn(CC(=O)N2CCCc3ccccc32)n1)c1cccc(Cl)c1	-0.482% (inactive)	–
O=C(O)c1ccccc1N=N/C(=N/Nc1cc(S(=O)(=O)O)ccc1O)c1ccccc1	–	50.1 µM (active)
COC(=O)c1ccc2nc(-c3cccc(Br)c3)c(Cc3ccc(OC)cc3C)n2c1	-6.84% (inactive)	–
CCCCCn1c(SCCC(C)C)nc2c1c(=O)[nH]c(=O)n2C	-3.83% (inactive)	–
Cn1ccc(=Nc2ccc(NC(=O)c3ccc(N=c4ccn(C)c5ccc([N+](=O)[O-])cc45)cc3)cc2)cc1	–	22.4 µM (active)
COC(=O)Cc1ccc(N(Cc2ccccc2F)S(=O)(=O)c2ccc(Br)cc2)cc1	-3.01% [at 57.1 µM] (inactive)	–
Cc1cccc(C)c1NC(=O)C(c1cccc2ccccc12)n1c(=O)c(-c2ccco2)nc2ccccc21 (stereo unspecified)	5.32% (inactive)	–
CCOC(=O)c1c(-c2ccccc2)oc2cc(Br)c(O)c(C=O)c12	0.194% (inactive)	–
COC(=O)[C@]12CCCCC=C1N(CCC1=CCCCC1)C(=O)[C@H](CC(=O)N1CCSCC1)C2	9.02% (inactive)	–
Brc1ccc2c(c1)[C@H]1OCC[C@H]1[C@@H](c1cccs1)N2	-14.1% (inactive)	–
CCOC(=O)C1C(C)C(C(C)(C)C)N(S(=O)(=O)c2ccc(C)cc2)C1c1ccccc1 (stereo unspecified)	-18.2% (inactive)	–

Compound	activity, negative = inhibition	Potency
CC(C)(C)NC(=O)C(CCc1ccccc1)n1c(=O)c(-c2ccccc2)nc2ccccc21 (stereo unspecified)	1.14% (inactive)	–
COC(=O)c1sccc1NC(=O)c1ccc(Cl)cc1	5.53% (inactive)	–
CC(C)OC(=O)Cn1nc(C(F)(F)F)c2c1CCCC2	-0.377% (inactive)	–
CC(=O)NCCC(=O)Nc1nc(C)c(Cc2ccc3c(c2)OCO3)s1	-1.46% (inactive)	–
COc1ccc(NC(=O)C(C)N2c3cccc4cccc(c34)S2(=O)=O)c(OC)c1 (stereo unspecified)	-3.13% (inactive)	–
CC1(C(=O)NCc2ccco2)Cc2c(-c3ccc4c(c3)OCO4)ccnc2O1 (stereo unspecified)	-0.756% (inactive)	–
CC1(C)OC(=O)C2=C(C[C@@H](C3CC3)O[C@H]2c2ccc(Cl)cc2)O1	-12.1% (inactive)	–
O=C(NCCCn1ccnc1)/C(=C\c1ccccc1F)NC(=O)c1ccccc1	-3.25% (inactive)	–
O=C(O)CCCN1C(=O)C2C3c4ccccc4C(c4ccccc43)[C@@H]2C1=O (stereo partly specified)	6.33% (inactive)	–
Cc1ccc(Nc2cc(C)nc3c(C)ccc([N+](=O)[O-])c23)cc1	–	44.7 µM (active)
O=C(COC(=O)c1cccc(Cl)c1Cl)NC1CCCCCC1	0.941% (inactive)	–
O=C(Nc1cc(S(=O)(=O)N2CCOCC2)ccc1Cl)c1cc(=O)c2ccccc2o1	-0.0117% (inactive)	–
O=C(OCC(=O)N1CCCCCC1)c1cnc(Cl)c(Cl)c1	-8.72% (inactive)	–
Cc1cccc(NS(=O)(=O)c2ccc(C(=O)NCC(C)(C)N3CCOCC3)cc2)c1C	24.5% (inactive)	–
COc1ccc(-c2ccc(CN3C(CC(C)C)C(=O)N(Cc4cn(CC5CCCCC5)nn4)CCS3(=O)=O)cc2)cc1 (stereo unspecified)	4.18% (inactive)	–
COc1ccccc1C1CC(=O)n2c(nc(-c3ccccc3)c2-c2ccccc2)S1 (stereo unspecified)	-4.91% (inactive)	–
CCN1CCN(C(=O)c2cc3cc4ccc(OC)cc4nc3s2)CC1	-2.76% (inactive)	–
CCCNC(=O)C1(C)CCN1C(=O)C1(c2ccccc2)CC1 (stereo unspecified)	-8.53% (inactive)	–
N#Cc1c(-c2ccccc2)nc(SCc2cccc(C(F)(F)F)c2)[nH]c1=O	–	39.8 µM (active)
O=C1/C(=C/c2ccc(F)cc2)SC(=S)N1NS(=O)(=O)c1ccccc1	–	70.8 µM (active)
COc1ccc(NC(=O)CNC(=O)Cn2ccc3ccccc3c2=O)c(OC)c1	3.29% (inactive)	–
O=C(NCc1ccco1)c1cccc(-c2ccc3nncn3c2)c1	-4.43% (inactive)	–

Compound	activity, negative = inhibition	Potency
O=C(Nc1cc(Cl)ccc1N1CCOCC1)c1ccc(N2CCCC2=O)cc1	0.558% (inactive)	–
CC(C)OC(=O)c1sc2nc3c(cc2c1N)C(=O)CCC3	7.66% (inactive)	–
COc1ccc(C(CCN(Cc2ccc(OC)c(OC)c2)C(=O)CCl)c2ccccc2)cc1 (stereo unspecified)	-0.0248% (inactive)	–
CC1CCCN(C(C(=O)Nc2ccc(C(C)C)cc2)c2ccc3c(c2)OCO3)C1 (stereo unspecified)	11.7% (inactive)	–
Cc1ccc(C(C(=O)NC2CCCCC2)N(C(=O)c2csnn2)C2CC2)o1 (stereo unspecified)	-3.05% (inactive)	–
O=C(c1ccc[nH]c1=S)N1CCN(S(=O)(=O)c2ccc(Br)cc2Cl)CC1	-5.45% (inactive)	–
CCOC(=O)c1cc(S(=O)(=O)NCCc2ccc(OC)c(OC)c2)cn1C	-4.79% (inactive)	–
COC(=O)[C@@]12C[C@@H](CC(=O)N3CCC(c4ccccc4)CC3)C(=O)N(Cc3ccccc3)C1=CCC(C)(C)C2	-12% (inactive)	–
COC(=O)Cn1c(=NC(=O)c2cc(OC)c(OC)c(OC)c2)sc2cc(OC)ccc21	-0.061% (inactive)	–
COc1ccccc1NC(=O)CCSc1nnc(-c2ccc(O)cc2)o1	0.744% (inactive)	–
C#CCOCCOCCOCCNc1nc(N2CCN(C(=O)CCCCCCCCCCNC(=O)[C@H]([C@@H](C)CC)n3cc(CCCCN=C(N)N)nn3)CC2)nc(N2CCN(C(=O)CCCCCCCCCCNC(=O)[C@H](CO)n3cc(CCCSC)nn3)CC2)n1	–	50.1 µM (active)
CCCCCC1CCC(c2nnc(SCC(C)=O)o2)CC1 (stereo unspecified)	8.05% (inactive)	–
CC(C)N(C(=O)Cn1cc(S(=O)(=O)CC(=O)N2CCOCC2)c2ccccc21)C(C)C	1.79% (inactive)	–
Cc1cc(NC(=O)Cn2nc(C(F)(F)F)c3c2CCCC3)no1	12.3% (inactive)	–
O=C1COc2ccc(C(=O)COC(=O)CCOc3ccccc3)cc2N1	5.36% (inactive)	–
O=C1N[C@H](Cc2ccccc2)C(=O)N[C@H]1Cc1cn(S(=O)(=O)c2ccccc2)c2ccccc12	6.85% (inactive)	–
CC1(C(=O)Nc2ccc3c(c2)OCCO3)CN(S(C)(=O)=O)CC(=O)N1Cc1cccc(F)c1 (stereo unspecified)	-11.3% (inactive)	–
C=CCSC(CC)(CC)C(N)=O	4% (inactive)	–
O=C(O)c1ccc(/C=C2\SC(=S)N(NC(=O)c3ccc(Br)cc3)C2=O)cc1	5.01% (inactive)	–
COCOCCn1cc(CN2CCS(=O)(=O)N(Cc3ccc(-c4ccccc4)cc3)C(CC(C)C)C2=O)nn1 (stereo unspecified)	–	10 µM (active)
